Each structure is given as a SMILES string. Where “and” joins values, the source holds several entries; their conditions need not be identical. Equal entries are not always repeated. For some assays here: Results with a measured potency or affinity are listed apart. Calls of active or inactive are those of the source.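 How the source made its calls, unless noted: active means compounds whose cell count with miR-34 switched on is under 0.7 times the count with it off; inactive means the rest.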

Test [1] addresses 6-phosphogluconate dehydrogenase, decarboxylating (Homo sapiens) (UniProt P52209). In words: inhibition of human phosphogluconate dehydrogenase – biochemical, recombinant enzyme, NADPH absorbance, primary screen (AID 1159550;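 active means at least 20% inhibition of 6-phosphogluconate dehydrogenase activity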). The following applies: recombinant 6PGD, NADPH absorbance 341 nm; at 10 µM; stronger effect = higher value.
Test [2] is described as follows: EMT-state selective cytotoxicity in co-culture – imaging, PC-3E GFP, TEM4-18 mCherry, primary screen (AID 1345086;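 active means compounds killing one labelled cell type while sparing the other, by normalised counts and ratio limits, not self-fluorescent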;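 on all read-outs here: cells exposed to compound for 72 h before imaging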;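 on red/green cell ratio (normalised): normalised mesenchymal count divided by normalised epithelial count so high means epithelial killing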). The following applies: PC-3E GFP / TEM4-18 mCherry co-culture, imaging cell counts, at 1 µM; for red/green cell ratio (normalised): actives lie on both sides, counts scaled to control wells, 1 = unselective.
Test [3] in a line: viability loss with induced miR-34 in A549 – imaging, A549 dox-inducible miR-34, nuclei and caspase counts, primary screen (AID 1347080). The following applies: A549 miR-34 inducible, Hoechst nuclei count, 48 h.
The nature of test [4]: MELAS cybrid and Rieske KO viability enhancers – cell-based, MELAS cybrids, Rieske KO mouse fibroblasts, CellTiter-Glo, primary screen (AID 1508586;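 active means mean z-score across replicates of 1.96 or higher in either the MELAS or the Rieske mutant cell line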;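 further: z relative to plate mean and SD of compound and empty wells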). The following applies: low glucose.
The target in test [5] is Mitogen-activated protein kinase 7 (Homo sapiens) (UniProt Q13164). In words: Gal4-ERK5 driven luciferase induction – cell-based, HTS, primary screen (AID 1508626;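 active means luciferase signal above three times the same-plate solvent-only control wells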;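 further: luciferase driven by Gal4-ERK5 fusion binding five Gal4 sites before minimal TATA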). The following applies: HeLa Gal4-ERK5 transactivation, 18 h, at 5 µM, stronger effect = higher value.
Test [6] can be described thus: P. berghei load reduction in hepatocytes – cell-based, HepG2, luciferase luminescence, HepG2 viability, primary screen (AID 624349; in the data active means parasite load remaining mostly below about 12%, no sharp cut-off; inactive means mostly above about 10%;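 further: 100% = mean of DMSO negative control wells on the same plate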). The following applies: P. berghei liver stage in HepG2, luciferase luminescence, concentration not given here; parasite load remaining: stronger effect = lower value; viability: measured here: HepG2 viability without parasites.
Test [7] in a line: blockers of polyQ-driven CASP3 activation – cell-based (AID 1583). The following applies: polyglutamine-induced caspase-3 activation, cell assay; stronger effect = higher value;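 tested at 10 µM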.
Test [8] is described as follows: yeast 75Q aggregation reduction – 75Q-TubU reporter (AID 1593). The following applies: Yeast 75Q polyglutamine aggregation reporter.
Test [9] in a line: restoration of touch response, mutant HTT neurons – whole organism, C. elegans mechanosensory neurons, N-terminal huntingtin (AID 1599). The following applies: C. elegans polyQ-huntingtin mechanosensory neurons, stronger effect = higher value.
Test [10] in a line: blockers of cytochrome c efflux from mitochondria – biochemical, purified mitochondria (AID 1603).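 Further: mouse liver mitochondria challenged with calcium chloride; signal normalized to the plate average as 100%.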 The following applies: stronger effect = lower value.
Test [11] in a line: polyglutamine aggregate formation blockers (AID 1604). The following applies: polyglutamine-induced protein aggregation inhibition assay; stronger effect = higher value; tested at 2.5 µM.
Test [12] in a line: glutamate transport activators, MN-1 cells, MN-1 cell line (AID 1612).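 Further: tested at 1 µM final; 0% = mean of DMSO vehicle wells on each plate; positive means more glutamate uptake than control and negative means less.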 The following applies: MN-1 motor neuron cells, stronger effect = higher value.
Test [13] can be described thus: GFP-Q80 aggregate reduction, neuronal-like cells, cell-based, NGF-treated PC12, GFPQ80 (AID 1614).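 Further: lower means fewer inclusions and 0 means no inclusions at all.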 The following applies: PC12 NGF-treated GFP-polyQ80 inclusion reduction.
Test [14] can be described thus: 75Q-TubH aggregate inhibition, S. cerevisiae, yeast (AID 1616). The following applies: S. cerevisiae 75Q-TubH polyglutamine aggregation suppression; stronger effect = higher value.
A short description of test [15]: compounds altering circadian rhythm period length – cell-based, LOPAC library, luminescence reporter (AID 2774; call rule not given here;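 further: values are relative to mean of DMSO wells on each plate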). The following applies: circadian reporter cells, at 7 µM, actives lie on both sides.
Test [16] is described as follows: blockers of cellular phospholipid synthesis – cell-based, LOPAC library, screen 4, primary screen (AID 1347384; call rule not given here). The following applies: animal cells, phospholipid biosynthesis inhibition screen; at 10 µM.
The target in test [17] is NAD(+) hydrolase SARM1 (Homo sapiens) (UniProt Q6SZW1). In words: blocking NAD cleavage by SARM1 SAM-TIR – cell lysate, NAD-Glo luminescence (AID 1508614;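 active means compound whose remaining NAD level is above about 45 nM, limit read from the data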). The following applies: SAM-TIR HEK293T lysate NADase, at 1 µM, stronger effect = higher value.
A short description of test [18]: galactose survival enhancers in mitochondrial complex I cybrids – cell-based, galactose medium, ATP luminescence, primary screen (AID 1645843;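 active means z-score of at least 1.8 in each of two replicates, scored against plate mean and spread of sample wells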;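 further: positive z means more ATP and so rescue of galactose-driven cybrid death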). The following applies: complex I mutant cybrid cells, 72 h, stronger effect = higher value.
Test [19] can be described thus: compounds altering viability of human ES cells (AID 493140; call rule not given here;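 further: cells exposed to compounds for four days before counting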). The following applies: human embryonic stem cell survival screen; stronger effect = higher value.
Setting [20] is: measured here: epithelial PC-3E GFP cell survival.
The mark [21] stands for this setting: measured here: mesenchymal TEM4-18 mCherry cell survival.
Setting [22] is: stronger effect = lower value, cell number ratio, induced over uninduced.
Where [23] appears, read: measured here: relative caspase fold change +Dox/-Dox.
Where [24] appears, read: measured here: total cells with miR-34 induction, stronger effect = lower value.
[25] abbreviates: measured here: total cells without miR-34 induction.
Where [26] appears, read: MELAS cybrid survival, CellTiter-Glo 48 h, stronger effect = higher value.
Setting [27] is: Rieske KO mouse fibroblast survival, CellTiter-Glo 72 h.

Sequence of Mitogen-activated protein kinase 7 (Homo sapiens) (Q13164 whole entry, looked up, the tested form may be a part): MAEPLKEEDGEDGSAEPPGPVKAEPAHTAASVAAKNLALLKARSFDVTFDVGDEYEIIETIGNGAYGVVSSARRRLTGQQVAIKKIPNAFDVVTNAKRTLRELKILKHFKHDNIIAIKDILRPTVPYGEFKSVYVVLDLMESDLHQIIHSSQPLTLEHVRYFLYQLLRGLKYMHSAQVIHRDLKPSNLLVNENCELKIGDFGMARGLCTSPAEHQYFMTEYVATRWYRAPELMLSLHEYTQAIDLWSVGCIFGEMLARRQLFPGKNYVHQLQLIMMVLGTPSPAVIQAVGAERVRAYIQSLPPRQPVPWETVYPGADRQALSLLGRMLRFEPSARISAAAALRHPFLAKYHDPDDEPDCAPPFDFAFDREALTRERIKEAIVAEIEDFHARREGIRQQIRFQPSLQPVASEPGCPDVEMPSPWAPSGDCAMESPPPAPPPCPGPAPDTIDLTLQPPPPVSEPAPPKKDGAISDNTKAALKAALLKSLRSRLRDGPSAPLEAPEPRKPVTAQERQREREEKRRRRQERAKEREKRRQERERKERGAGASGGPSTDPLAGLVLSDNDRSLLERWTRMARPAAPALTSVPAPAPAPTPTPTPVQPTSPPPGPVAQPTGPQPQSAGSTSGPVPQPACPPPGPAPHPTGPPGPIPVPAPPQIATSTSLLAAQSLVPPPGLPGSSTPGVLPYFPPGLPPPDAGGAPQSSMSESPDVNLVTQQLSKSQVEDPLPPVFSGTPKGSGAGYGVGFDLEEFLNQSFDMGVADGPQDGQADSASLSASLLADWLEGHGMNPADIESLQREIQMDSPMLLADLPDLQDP
Sequence of NAD(+) hydrolase SARM1 (Homo sapiens) (Q6SZW1 whole entry, looked up): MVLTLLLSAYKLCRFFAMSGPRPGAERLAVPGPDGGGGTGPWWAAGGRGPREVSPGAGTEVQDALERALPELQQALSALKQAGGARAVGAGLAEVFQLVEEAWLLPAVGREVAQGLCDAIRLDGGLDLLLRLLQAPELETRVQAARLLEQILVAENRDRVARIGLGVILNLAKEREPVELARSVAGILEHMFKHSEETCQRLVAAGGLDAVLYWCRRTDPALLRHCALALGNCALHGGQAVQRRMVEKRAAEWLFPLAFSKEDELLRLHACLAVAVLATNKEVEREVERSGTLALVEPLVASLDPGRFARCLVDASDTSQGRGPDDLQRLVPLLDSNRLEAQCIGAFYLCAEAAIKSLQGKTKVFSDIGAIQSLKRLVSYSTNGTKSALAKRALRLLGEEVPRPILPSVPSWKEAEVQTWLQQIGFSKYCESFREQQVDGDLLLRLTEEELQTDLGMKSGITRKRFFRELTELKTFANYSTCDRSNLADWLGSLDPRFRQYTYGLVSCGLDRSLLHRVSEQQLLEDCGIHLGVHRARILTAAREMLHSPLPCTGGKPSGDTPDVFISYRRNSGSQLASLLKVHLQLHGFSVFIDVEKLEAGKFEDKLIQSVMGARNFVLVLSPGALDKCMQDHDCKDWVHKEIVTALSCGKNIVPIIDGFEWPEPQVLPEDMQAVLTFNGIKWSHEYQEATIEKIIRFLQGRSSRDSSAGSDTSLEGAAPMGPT
Sequence of 6-phosphogluconate dehydrogenase, decarboxylating (Homo sapiens) (P52209 whole entry, looked up): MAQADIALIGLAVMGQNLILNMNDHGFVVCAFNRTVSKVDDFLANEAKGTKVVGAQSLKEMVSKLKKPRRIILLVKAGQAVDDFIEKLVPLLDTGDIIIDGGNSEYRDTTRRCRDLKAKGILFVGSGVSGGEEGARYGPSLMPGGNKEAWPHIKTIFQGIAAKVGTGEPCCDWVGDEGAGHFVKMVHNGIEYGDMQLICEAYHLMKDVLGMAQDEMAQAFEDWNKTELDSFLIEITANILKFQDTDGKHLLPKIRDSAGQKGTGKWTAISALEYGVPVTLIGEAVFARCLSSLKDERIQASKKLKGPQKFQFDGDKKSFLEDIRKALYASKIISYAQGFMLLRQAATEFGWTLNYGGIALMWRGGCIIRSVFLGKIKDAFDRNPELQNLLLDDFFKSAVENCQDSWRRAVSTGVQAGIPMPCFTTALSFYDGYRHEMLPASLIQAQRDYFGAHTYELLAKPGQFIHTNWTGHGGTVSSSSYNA

In the case of `COc1cc(O)c2c(c1)C(=O)c1cc(C)cc(O)c1C2=O`, in test [1], the inhibition was 36.5% (active). The red/green cell ratio (normalised) in test [2] is 1 (inactive). Further, the values for the normalised cell number in test [2] (setting [20]) and in test [2] (setting [21]) were 1 and 1.01, respectively. Further, the figures for the fold change in test [3] (setting [22]) and in [3] (setting [23]) were 0.975 (inactive) and 0.792, respectively. Further, the values for the cell count in [3] (setting [24]) and in [3] (setting [25]) were 9920 and 10200, respectively. Moreover, the results for the z-score in [4] (setting [26]) and in test [4] (setting [27]) were -0.364 (inactive) and 0.659, respectively. Moreover, the luciferase signal in test [5] was 212 AU (inactive).

On to `COc1ccc(-c2coc3cc(O)ccc3c2=O)cc1`, for which, in [6], the parasite load remaining is 260% (inactive). Also, in [6], the viability was determined as 88.5%. Moreover, in test [1], the inhibition is -6.94% (inactive). Further, the red/green cell ratio (normalised) in test [2] is 0.93 (inactive). Moreover, the normalised cell number in test [2] (setting [20]) was determined as 1.23; in [2] (setting [21]), 1.14. For the same molecule, the fold change is 0.949 (inactive) in [3] (setting [22]) and 0.624 in test [3] (setting [23]). Moreover, the cell count amounted to 7740 in [3] (setting [24]) and 8150 in test [3] (setting [25]). Moreover, the figures for the z-score in test [4] (setting [26]) and in test [4] (setting [27]) were -0.217 (inactive) and 0.38, respectively. For the same molecule, the luciferase signal in [5] was 140 AU (inactive).

Consider `C[N+](C)(C)CCO`, for which the inhibition in test [7] was 2.29%; in [1], 2.82% (inactive). In addition, in [8], the score was determined as 1.21. This molecule also came in with a rescue above control in test [9] of 0.45. Moreover, the cytochrome c release ratio in test [10] was 1.11. The same molecule yielded an inhibition of aggregation in test [11] of 51.5%. The glutamate uptake change in test [12] was found to be 11.9%. In addition, the inclusion score in test [13] amounted to 2. The molecule also had an aggregation suppression score in test [14] of 1.39. In test [15], the period change was -0.015 h (inactive). Moreover, the parasite load remaining in test [6] was 151% (inactive) and 49.7% (inactive). Also, the viability in test [6] is 89.2% and 117%. Also, the red/green cell ratio (normalised) in [2] was 1.11 (inactive). Also, the values for the normalised cell number in test [2] (setting [20]) and in test [2] (setting [21]) were 1.16 and 1.3, respectively. In addition, the fold change in [3] (setting [22]) was 1.01 (inactive) and 0.882 (inactive) and 0.829 (inactive); in test [3] (setting [23]) it was 2.28 and 1.39 and 4.39. The cell count is 9630 and 8510 and 11000 in [3] (setting [24]); 9520 and 9640 and 13300 in [3] (setting [25]). Further, in test [16], the call was inactive. For the same molecule, the z-score in test [4] (setting [26]) is -0.228 (inactive); in test [4] (setting [27]) it was -0.171; in [18] it was 0.51 (inactive). The remaining NAD in test [17] was 10 nM (inactive). The luciferase signal in [5] was 200 AU (inactive).

On to `COc1ccc2cc1Oc1ccc(cc1)C[C@H]1c3cc(c(OC)cc3CCN1C)Oc1c(OC)c(OC)cc3c1[C@H](C2)N(C)CC3`, for which the survival in test [19] is 1.58 (inactive). For the same molecule, in test [6], the parasite load remaining is 84.6% (inactive). Besides, the viability in [6] is 98.6%. In addition, the inhibition in [1] is 19.5% (inactive). In addition, the red/green cell ratio (normalised) in test [2] was 0.86 (inactive). Besides, the figures for the normalised cell number in test [2] (setting [20]) and in [2] (setting [21]) were 1.08 and 0.93, respectively. In addition, the fold change in [3] (setting [22]) is 0.882 (inactive) and 1.13 (inactive); in [3] (setting [23]), 1.24 and 1.19. The cell count in [3] (setting [24]) is 7200 and 3450; in test [3] (setting [25]) it was 8160 and 3060. Further, in test [5], the luciferase signal is 68 AU (inactive).

Consider `C1CCc2nnnn2CC1`, for which the period change in test [15] was -0.075 h (inactive). In addition, in test [19], the survival is 27.4 (inactive). For the same molecule, the parasite load remaining in [6] is 23.8% (inactive) and 86.6% (inactive) and 79.3% (inactive). Also, the viability in test [6] is 50.2% and 91.9% and 103%. Further, the inhibition in test [1] was 10.8% (inactive). In test [2], the red/green cell ratio (normalised) is 1.25 (inactive). Further, the normalised cell number in test [2] (setting [20]) amounted to 1.11; in test [2] (setting [21]), 1.38. In addition, the molecule was called inactive in [16]. Further, the z-score was -0.00315 (inactive) in [4] (setting [26]); -0.232 in test [4] (setting [27]); 0.7 (inactive) and 0.6 (inactive) in test [18]. Besides, the remaining NAD in test [17] is 10 nM (inactive). The luciferase signal in test [5] was 96 AU (inactive).

Consider `CC1=C(/C=C/C(C)=C/C=C/C(C)=C/C=C/C=C(C)/C=C/C=C(C)/C=C/C2=C(C)CCCC2(C)C)C(C)(C)CCC1`, for which the figures for the inhibition in [7] and in test [1] were -13.5% and 2.51% (inactive), respectively. The same molecule displayed a score in test [8] of 1.3. For the same molecule, in test [9], the rescue above control is -6.44. Besides, in test [10], the cytochrome c release ratio turned out to be 0.86. This molecule displayed an inhibition of aggregation in test [11] of 42.6%. Also, the glutamate uptake change in test [12] is -16.2%. This molecule also yielded an inclusion score in test [13] of 2.5. This molecule displayed an aggregation suppression score in test [14] of 0.881. The parasite load remaining in test [6] was 58% (inactive). Further, the viability in test [6] came out at 103%. Besides, the red/green cell ratio (normalised) in test [2] is 0.84 (inactive). The normalised cell number in test [2] (setting [20]) came to 1.16; in [2] (setting [21]), 0.98. The fold change in test [3] (setting [22]) was 0.908 (inactive); in test [3] (setting [23]), 1.03. Further, the cell count amounted to 11100 in test [3] (setting [24]) and 12200 in test [3] (setting [25]). In addition, in [17], the remaining NAD was 10 nM (inactive). In test [5], the luciferase signal was 36 AU (inactive).

Source of the values: PubChem BioAssay.
